Outcome and AC50 data for 8 compounds are collected here from PubChem BioAssay (EPA / NIEHS).

Calls of active or inactive are those of the source. How the source made its calls: active means hit-call score of the fitted dose curve at least 0.9, where 1 is the maximum; inactive means score below 0.9.

Read-out in assay [1]: Epidermal growth factor receptor (EGFR), EGFR (gene 1956)
The experiment in a line: BSK_hDFCGF_EGFR: BioMAP Diversity Plus: hDFCGF Assay for Epidermal growth factor receptor (EGFR) Biomarker Activity (AID 2283057). The conditions noted are these: primary human foreskin fibroblasts; actives raise or lower the signal. In a few lines:
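EGFR levels by ELISA in human dermal fibroblast cultures, 24 h post-treatment, fitted bidirectionally versus DMSO. Parallel wells stained with sulforhodamine B to detect overt cytotoxicity.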

Read-out in assay [2]: Interleukin-8 (IL8), CXCL8 (gene 3576)
The experiment in a line: BSK_hDFCGF_IL8: BioMAP Diversity Plus: hDFCGF Assay for Interleukin-8 (IL8) Biomarker Activity (AID 2283058). The conditions noted are these: primary human foreskin fibroblasts; actives raise or lower the signal. In short, it runs like this:
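Fibroblast monolayers (human foreskin, hDFCGF) received test chemical for 24 h before ELISA detection of IL-8; either increases or decreases relative to DMSO count as activity.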

Assay [3] in a line: BSK_hDFCGF_Proliferation: Cell Proliferation Assessment in the BioMAP Diversity Plus: hDFCGF Assay (AID 2283059).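 Further: curves fitted for both rise and fall of signal versus DMSO baseline.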 The conditions noted are these: primary human foreskin fibroblasts. In a few lines: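 Steps: dose primary human dermal fibroblasts (foreskin); […] fix in 10% TCA; stain with 0.1% SRB; read 560 nm; fit gain or loss of signal against DMSO.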
Read-out in assay [4]: Macrophage colony-stimulating factor (MCSF), CSF1 (gene 1435)
The experiment in a line: BSK_hDFCGF_MCSF: BioMAP Diversity Plus: hDFCGF Assay for Macrophage colony-stimulating factor (MCSF) Biomarker Activity (AID 2283060). The conditions noted are these: primary human foreskin fibroblasts; actives raise or lower the signal. In a few lines: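 fibroblasts (human foreskin, primary), 24 h post-dose; M-CSF by ELISA; bidirectional fit, DMSO = baseline.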

Read-out in assay [5]: TIMP metallopeptidase inhibitor 1 (TIMP1), TIMP1 (gene 7076)
The experiment in a line: BSK_hDFCGF_TIMP1: BioMAP Diversity Plus: hDFCGF Assay for TIMP metallopeptidase inhibitor 1 (TIMP1) Biomarker Activity (AID 2283062). The conditions noted are these: primary human foreskin fibroblasts; actives raise or lower the signal. In short, it runs like this:
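Bidirectional curve fitting against DMSO baseline yielded this endpoint, based on ELISA detection of TIMP-1 in primary human foreskin fibroblasts exposed to compound for 24 h.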

Read-out in assay [6]: Monokine induced gamma interferon (MIG), CXCL9 (gene 4283)
The experiment in a line: BSK_hDFCGF_MIG: BioMAP Diversity Plus: hDFCGF Assay for Monokine induced gamma interferon (MIG) Biomarker Activity (AID 2283063). The conditions noted are these: primary human foreskin fibroblasts; actives raise or lower the signal. In short, it runs like this:
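Endpoint derived by bidirectional fitting relative to DMSO; MIG quantified via ELISA in primary human foreskin fibroblasts harvested 24 h after dosing.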

Read-out in assay [7]: Matrix Metallopeptidase 1 (MMP1), MMP1 (gene 4312)
The experiment in a line: BSK_hDFCGF_MMP1: BioMAP Diversity Plus: hDFCGF Assay for Matrix Metallopeptidase 1 (MMP1) Biomarker Activity (AID 2283064). The conditions noted are these: primary human foreskin fibroblasts; actives raise or lower the signal. In a few lines: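 MMP1 levels quantified by ELISA 24 h after dosing human dermal fibroblast cultures, with parallel SRB total-protein staining for overt cytotoxicity. Data fitted in both directions against DMSO baseline.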

Read-out in assay [8]: Vascular cell adhesion molecule 1 (VCAM1), VCAM1 (gene 7412)
The experiment in a line: BSK_hDFCGF_VCAM1: BioMAP Diversity Plus: hDFCGF Assay for Vascular cell adhesion molecule 1 (VCAM1) Biomarker Activity (AID 2283065). As to conditions: primary human foreskin fibroblasts; actives raise or lower the signal. In short, it runs like this:
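Measured after 24 h chemical treatment of primary human skin fibroblasts, VCAM-1 was detected by ELISA and concentration-response analysed in both directions versus DMSO vehicle.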

Read-out in assay [9]: Plasminogen activator inhibitor-1 (PAI1), SERPINE1 (gene 5054)
The experiment in a line: BSK_hDFCGF_PAI1: BioMAP Diversity Plus: hDFCGF Assay for Plasminogen activator inhibitor-1 (PAI1) Biomarker Activity (AID 2283066). The conditions noted are these: primary human foreskin fibroblasts; actives raise or lower the signal. In a few lines:
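PAI-1 levels in human dermal foreskin fibroblasts were quantified by ELISA 24 h after dosing, with gain or loss analysed against DMSO. Overt cytotoxicity was checked by sulforhodamine B total-protein staining in parallel cultures.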

Read-out in assay [10]: Intercellular Adhesion Molecule 1 (ICAM1), ICAM1 (gene 3383)
The experiment in a line: BSK_KF3CT_ICAM1: BioMAP Diversity Plus: KF3CT Assay for Intercellular Adhesion Molecule 1 (ICAM1) Biomarker Activity (AID 2283067). The conditions noted are these: primary human keratinocytes with fibroblasts; actives raise or lower the signal. In short, it runs like this: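 Bidirectional curve fitting against a DMSO baseline was applied to ICAM-1 ELISA signal from primary human skin co-cultures harvested 24 h after treatment, with SRB staining of parallel wells for overt cytotoxicity.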

Read-out in assay [11]: Interferon-gamma inducible Protein 10 (IP10), CXCL10 (gene 3627)
The experiment in a line: BSK_KF3CT_IP10: BioMAP Diversity Plus: KF3CT Assay for Interferon-gamma inducible Protein 10 (IP10) Biomarker Activity (AID 2283068). The conditions noted are these: primary human keratinocytes with fibroblasts; actives raise or lower the signal. In a few lines: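 KF3CT co-culture (keratinocytes + foreskin fibroblasts), 24 h compound, IP-10 by ELISA; bidirectional fit vs DMSO baseline.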

A short description of assay [12]: BSK_KF3CT_SRB: Viability Assessment in the BioMAP Diversity Plus: KF3CT Assay (AID 2283069).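 Further: read 24 h after compound addition.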 As to conditions: primary human keratinocytes with fibroblasts. In a few lines: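 Cytotoxicity was gauged by SRB staining (0.1% SRB, 10% TCA fixation, 560 nm) of parallel cultures at 24 h. The cells were primary human skin keratinocytes co-cultured with fibroblasts, and activity was fitted in both directions against DMSO.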

Read-out in assay [13]: Interleukin-1 alpha (IL1a), IL1A (gene 3552)
The experiment in a line: BSK_KF3CT_IL1a: BioMAP Diversity Plus: KF3CT Assay for Interleukin-1 alpha (IL1a) Biomarker Activity (AID 2283070). As to conditions: primary human keratinocytes with fibroblasts; actives raise or lower the signal. In a few lines:
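IL-1a was detected by ELISA 24 h after chemical treatment of a co-culture of human skin keratinocytes and foreskin fibroblasts. Gain or loss of signal was fitted against the DMSO baseline.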

Read-out in assay [14]: Transforming growth factor beta 1 (TGFb1), TGFB1 (gene 7040)
The experiment in a line: BSK_KF3CT_TGFb1: BioMAP Diversity Plus: KF3CT Assay for Transforming growth factor beta 1 (TGFb1) Biomarker Activity (AID 2283072). As to conditions: primary human keratinocytes with fibroblasts; actives raise or lower the signal. In a few lines: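 ELISA quantifies TGF-b1 at 24 h post-dose in a primary human skin co-culture of keratinocytes and fibroblasts, with gain or loss judged against DMSO. Parallel SRB total-protein staining flags overt cytotoxicity.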

Read-out in assay [15]: C-C motif chemokine 2 (Homo sapiens) (UniProt P13500)
The experiment in a line: BSK_KF3CT_MCP1: BioMAP Diversity Plus: KF3CT Assay for Monocyte Chemoattractant Protein 1 (MCP1/CCL2) Biomarker Activity (AID 2283073). The conditions noted are these: primary human keratinocytes with fibroblasts; actives raise or lower the signal. In a few lines: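 Biomarker MCP-1 is measured by ELISA in primary human keratinocytes co-cultured with foreskin fibroblasts, 24 h after chemical treatment; DMSO serves as the negative control and activity baseline.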

Read-out in assay [16]: Matrix Metallopeptidase 9 (MMP9), MMP9 (gene 4318)
The experiment in a line: BSK_KF3CT_MMP9: BioMAP Diversity Plus: KF3CT Assay for Matrix Metallopeptidase 9 (MMP9) Biomarker Activity (AID 2283074). The conditions noted are these: primary human keratinocytes with fibroblasts; actives raise or lower the signal. In short, it runs like this:
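MMP-9 quantified by ELISA after 24 h chemical treatment of primary human skin keratinocyte/fibroblast co-cultures; gain or loss fitted against DMSO, with parallel SRB staining (0.1% SRB, 560 nm) for overt cytotoxicity.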

Read-out in assay [17]: urokinase plasminogen activator (uPA), PLAU (gene 5328)
The experiment in a line: BSK_KF3CT_uPA: BioMAP Diversity Plus: KF3CT Assay for urokinase plasminogen activator (uPA) Biomarker Activity (AID 2283075). As to conditions: primary human keratinocytes with fibroblasts; actives raise or lower the signal. In short, it runs like this:
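ELISA read-out of uPA 24 h after dosing human skin keratinocytes co-cultured with foreskin fibroblasts. Signal change fitted both ways relative to DMSO; sulforhodamine B on parallel cultures marks overt cytotoxicity.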

Read-out in assay [18]: CD40, CD40 (gene 958)
The experiment in a line: BSK_LPS_CD40: BioMAP Diversity Plus: LPS Assay for CD40 Biomarker Activity (AID 2283076). The conditions noted are these: primary human HUVEC with PBMC; actives raise or lower the signal. In short, it runs like this: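 Using a multiplexed primary human co-culture (umbilical vein endothelium plus PBMC), CD40 was read by ELISA 24 h after dosing, with cytotoxicity tracked by sulforhodamine B staining of parallel cultures and activity fitted bidirectionally versus DMSO.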

Read-out in assay [19]: TIMP metallopeptidase inhibitor 2 (TIMP2), TIMP2 (gene 7077)
The experiment in a line: BSK_KF3CT_TIMP2: BioMAP Diversity Plus: KF3CT Assay for TIMP metallopeptidase inhibitor 2 (TIMP2) Biomarker Activity (AID 2283071). As to conditions: primary human keratinocytes with fibroblasts; actives raise or lower the signal. In short, it runs like this: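 TIMP-2 measured by ELISA at 24 h in human keratinocyte/fibroblast primary co-cultures exposed to chemicals. Both increases and decreases were fitted against DMSO. Parallel cultures were stained with SRB for total protein as an overt-cytotoxicity check.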

For the compound `O=C1CCCCC1`, the outcome in [1], in assay [2], in [3], in [4], in assay [5] and in assay [6] was inactive. Besides, the result in assay [7], in assay [8], in assay [9], in assay [10], in assay [11] and in [12] was inactive. For the same compound, the outcome in [13], in assay [14], in assay [15], in assay [16], in assay [17] and in assay [18] was inactive.
Turning to `O=NO`, the result in assay [1], in [2], in [3], in assay [4], in [5] and in assay [6] was inactive. Further, the result in assay [7], in [8], in assay [9], in assay [10], in assay [11] and in [12] was inactive. In addition, the outcome in [13], in assay [14], in assay [15], in assay [16], in assay [17] and in [18] was inactive.
In the case of `OCC(CO)n1cnc(-c2ccc(F)cc2)c1-c1ccnc(Oc2ccccc2)n1`, the outcome in assay [1], in assay [2], in assay [3], in [5], in assay [6] and in [9] was inactive. Also, the outcome in assay [10], in assay [11], in [12], in assay [13], in assay [19] and in assay [14] was inactive. For the same compound, the result in [15], in assay [16], in assay [17] and in assay [18] was inactive. The AC50 in assay [4] was 0.148 µM (active); in assay [7] it was 0.909 µM (active).
In the case of `CC1(C)C(=O)NC(=O)N1CO`, the outcome in assay [1], in assay [2], in assay [3], in assay [4], in [5] and in [6] was inactive. The result in [7], in [9], in [10], in [11], in assay [12] and in assay [13] was inactive. The result in assay [14], in [15], in assay [16], in assay [17] and in assay [18] was inactive.
Consider `Cc1cn([C@H]2C=C[C@@H](CO)O2)c(=O)[nH]c1=O`, for which the result in [1], in [2], in assay [3], in assay [4], in assay [5] and in [6] was inactive. In addition, the outcome in assay [7], in [9], in [10], in [11], in assay [12] and in assay [13] was inactive. Besides, the result in assay [19], in assay [14], in assay [15], in [16], in [17] and in assay [18] was inactive.
With `Nc1nc(=S)c2[nH]cnc2[nH]1`, the outcome in assay [1], in assay [2], in [4], in [5], in assay [6] and in assay [9] was inactive. For the same compound, the result in assay [10], in assay [11], in assay [12], in assay [13], in assay [19] and in assay [14] was inactive. For the same compound, the result in assay [15], in assay [16], in [17] and in [18] was inactive. Besides, the values for the AC50 in assay [3] and in assay [7] were 14 µM (active) and 24.8 µM (active), respectively.
`CC(C)COC(=O)CCCCC(=O)OCC(C)C`: the outcome in assay [1], in assay [2], in assay [3], in [4], in assay [5] and in assay [6] was inactive. The outcome in [7], in [9], in [10], in assay [11], in [12] and in assay [13] was inactive. The result in assay [19], in assay [14], in [15], in assay [16], in assay [17] and in assay [18] was inactive.
In the case of `Cc1cc(Cc2ccc(N)c(C)c2)ccc1N`, the outcome in [1], in assay [2], in assay [4], in assay [5], in [6] and in [7] was inactive. For the same compound, the outcome in assay [9], in assay [10], in assay [11], in assay [12], in assay [13] and in assay [19] was inactive. Also, the outcome in [14], in assay [15], in [16], in assay [17] and in [18] was inactive. Besides, in assay [3], the AC50 was 3.12 µM (active).
